Experimental data published in PubChem BioAssay (NCI).
This is part of a sample that, as a whole, favours compounds with a hit. Of some 79,000 tested, about 15% had one in any assay. A number with no mark means an inactive call. Calls of active or inactive are those of the source. Rule as the data show it: active = growth inhibition above about 70%; inactive = the rest.

Assay: NCI Yeast Anticancer Drug Screen. Data for the mgt1 strain (AID 153)
Conditions: S. cerevisiae mgt1 mutant growth inhibition, hits give high values
Method: Growth inhibition of yeast strains with defined genetic alterations is measured as a screen for potential anti-cancer activity. Selected strains with alterations in DNA damage repair or cell cycle control were exposed to compounds and growth inhibition was measured relative to vehicle treated controls. The strain used in this assay is mgt1

Row | Compound | growth inhibition (at 1.2 µM) [%] | growth inhibition (at 3.7 µM) [%] | growth inhibition (at 11.0 µM) | growth inhibition (at 33.0 µM) | growth inhibition (at 100.0 µM)
1 | C[C](C)(C)[Ge]([O][Ge]([c]1ccccc1)[c]1ccccc1)([O][Ge]([c]1ccccc1)[c]1ccccc1)[C](C)(C)C | -2 | 3 | 44% | 67% | 62%
2 | CCCCN(CCCC)CCC(O)c1cc2c(Cl)cc(Cl)cc2c2cc(C(F)(F)F)ccc12 (stereo not given) | 27 | 30 | 99% (active) | 99% (active) | 97% (active)
3 | COc1ccc(C(NCCNC(c2ccc(OC)c(OC)c2)c2cc3c(cc2O)OCO3)c2cc3c(cc2O)OCO3)cc1OC (stereo not given) | 2 | 4 | 3% | 3% | 99% (active)
4 | O=C(CC(C(=O)O)N1CCOCC1)c1ccccc1 (stereo not given) | -3 | -3 | 1% | 33% | 65%
5 | CCOC(=O)CC1(C(=O)OCC)c2[nH]c3ccccc3c2CCN1Cc1ccccc1 (stereo not given) | -2 | -1 | 1% | 3% | 50%
6 | O=C(/C=C\c1cccc(C(F)(F)F)c1)c1ccccc1 | -3 | -1 | -3% | -2% | -4%
7 | CCCCN(CCCC)C(=O)/C=C/c1ccccc1 | -4 | -9 | -5% | -1% | 48%
8 | O=P(NC1CCCCC1)(OCc1ccccc1)OCc1ccccc1 | -1 | 0 | 4% | 4% | 7%
